Values joined by “and” are separate entries in the source; they are usually repeats but may differ in a detail not shown here. Equal entries are not always repeated. Records with an inconclusive call do not appear. Where a structure was tested more than once in an assay, its records may differ in their call. Active and inactive are the calls of the source. Calls follow the shape of the dose curve; as a rule, active = well fitted inhibition curve with a large enough effect; inconclusive = small, poorly fitted or top-dose-only effect; inactive = flat fitted curve, though single readings scatter.
What follows are compounds tested on HaCat (assay: Cytotoxic Profiling of Annotated Libraries Using Quantitative High-Throughput Screening (AID 1296008; also: nearly all actives have a fitted effect of over 60% in size)). Details: Five cell lines viability, CellTiter-Glo ATP luminescence, 48-72 h; max response: active compounds read low.
Summary of the method: (§1)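 Compounds were pin-transferred onto cells and incubated 48 or 72 hr at 37 degree Celsius, 95% humidity. CellTiter-Glo was added, plates sat 10 min at room temperature, then ATP-coupled luminescence was imaged as the viability read-out.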
`O=C(C=Cc1ccc(CN(CCO)CCc2c[nH]c3ccccc23)cc1)NO` was tested, and the Potency was 0.526 µM (active). For `COc1ccnc2[nH]cc(C(=O)C(=O)N3CCN(C(=O)c4ccccc4)C[C@@H]3C)c12`, the max response was -2.32% (inactive). `CS[C@H]1SC[C@@H]2C(=O)N(C)[C@H](C(C)C)C(=O)OC[C@H](NC(=O)c3cnc4ccccc4n3)C(=O)N[C@H](C)C(=O)N(C)[C@@H]1C(=O)N(C)[C@H](C(C)C)C(=O)OC[C@H](NC(=O)c1cnc3ccccc3n1)C(=O)N[C@H](C)C(=O)N2C` was tested, and the Potency was 0.0118 µM (active). In the case of `C#C[C@]1(O)CC[C@@H]2[C@@H]3CCC4=CC(=O)CC[C@@H]4[C@H]3CC[C@@]21CC`, the max response was -5.66% (inactive). `O=C(CN1C(=O)C2(CCCC2)NC[C@H]1c1cc(F)cc(F)c1)Nc1ccc2c(c1)C[C@@]1(C2)C(=O)Nc2ncccc21` was tested, and the max response was 3.79% (inactive). With `CCCCOc1ccc(C(=O)Nc2ccc(F)cc2F)cc1` the outcome was “inactive”. `Nc1ccc(C(=O)Nc2cccc(-c3nc(N4CCOCC4)c4oc5ncccc5c4n3)c2)cn1` was tested, and the max response was -11.9% (inactive). With `Cc1cc(C(=O)NOCCO)c(Nc2ccc(I)cc2F)n(C)c1=O` the max response was -66.6% (inactive). `CCC[C@H]1C[C@H](C(=O)N[C@@H]([C@@H]2O[C@@H](SC)[C@@H](O)[C@@H](O)[C@@H]2O)[C@H](C)Cl)N(C)C1` was tested, and the max response was -10.7% (inactive). With `O=C(O)c1ccc(Nc2ncc3c(n2)-c2ccc(Cl)cc2C(c2c(F)cccc2F)=NC3)cc1` the Potency was 9.2 µM (active). With `FC(F)c1nc2ccccc2n1-c1nc(N2CCOCC2)nc(N2CCOCC2)n1` the Potency was 3.26 µM (active). `C[C@@H](Oc1ccc2[nH]nc(C=Cc3cnn(CCO)c3)c2c1)c1c(Cl)cncc1Cl` was tested, and the Potency was 3.32 µM (active). For `Cc1onc(-c2ccccc2)c1C(=O)N[C@@H]1C(=O)N2[C@@H](C(=O)O)C(C)(C)S[C@@H]12`, the max response was -5.57% (inactive). In the case of `CCc1nc(-c2cccc(C)c2)c(-c2ccnc(NC(=O)c3ccccc3)c2)s1`, the max response was -12.8% (inactive) and -8.84% (inactive). `CCOC(=O)N1CCN([N+]([O-])=NOc2ccc([N+](=O)[O-])cc2C#N)CC1` was tested, and the max response was -20.9% (inactive).

These compounds were tested on KB-3-1 in the same assay as above. Details: Five cell lines viability, CellTiter-Glo ATP luminescence, 48-72 h; max response: active compounds read low.
Summary of the method: as §1
With `CCOC(=O)C1=C(C)NC(=S)NC1c1cccc(O)c1` (stereo not given) the Potency was 0.0469 µM (active). For `CNC(=O)c1ccc(Nc2cc(Nc3ccccc3S(=O)(=O)C(C)C)c3cc[nH]c3n2)nc1`, the Potency was 1.32 µM (active). For `Cc1cnc(NC(=O)Nc2cc(Br)c(C)cc2OC[C@@H]2CNCCO2)cn1`, the max response was -6.69% (inactive). `c1cc(CN2CCCNCCNCCCNCC2)ccc1CN1CCCNCCNCCCNCC1` was tested, and the max response was -8.95% (inactive). For `N#CNC(=NCCCCCCOc1ccc(Cl)cc1)Nc1ccncc1`, the Potency was 0.0037 µM (active). `COc1cc2c(Nc3ccc(Cl)c(Cl)c3F)ncnc2cc1OCC1C[C@@H]2CN(C)C[C@H]2C1` was tested, and the Potency was 5.9 µM (active). For `COc1ccc(Nc2nccc(NCCO)n2)cc1`, the max response was -27.2% (inactive). `CCOC(=O)[C@@H](N)Cc1ccc(-c2cc(O[C@H](c3ccc(Cl)cc3-n3ccc(C)n3)C(F)(F)F)nc(N)n2)cc1` was tested, and the max response was 6.69% (inactive). With `C[C@@H]1[C@H](C)CC[C@]2(C(=O)O)CC[C@]3(C)C(=CC[C@@H]4[C@@]5(C)C[C@@H](O)[C@H](O)[C@@](C)(CO)[C@H]5CC[C@]43C)[C@@H]12` the outcome was “inactive”. With `CC(C)(N)c1ccc(-c2nc3ccccc3nc2-c2ccccc2)cc1` the Potency was 1.87 µM (active). `C=CC1=C(C(=O)O)N2C(=O)[C@@H](NC(=O)C(=NO)c3csc(N)n3)[C@H]2SC1` was tested, and the max response was 4.36% (inactive). `COc1cc(C(C)C)c(Oc2cnc(NC(CO)CO)nc2N)cc1I` was tested, and the max response was -2.87% (inactive). With `CC(=O)[C@]1(O)Cc2c(O)c3c(c(O)c2[C@@H](O[C@H]2C[C@H](N)[C@@H](O)[C@H](C)O2)C1)C(=O)c1ccccc1C3=O` the Potency was 0.469 µM (active). For `CCOC(=O)N1CCN([N+]([O-])=NOc2ccc([N+](=O)[O-])cc2[N+](=O)[O-])CC1`, the outcome was “inactive”. In the case of `O=C1c2c(O)cccc2[C@@H]([C@@H]2O[C@H](CO)[C@@H](O)[C@H](O)[C@H]2O)c2cc(CO)cc(O)c21`, the outcome was “inactive”. In the case of `COc1cccc2c1C(=O)c1c(O)c3c(c(O)c1C2=O)C[C@@](O)(C(=O)CO)C[C@@H]3O[C@H]1C[C@H](N)[C@@H](O)[C@H](C)O1`, the Potency was 0.743 µM (active). In the case of `Nc1ncn([C@@H]2O[C@H](CO)[C@@H](O)[C@@H]2O)c(=O)n1`, the Potency was 8.33 µM (active). `Cc1cnc(Nc2ccc(CN3CCOCC3)cc2)nc1Nc1cccc(S(=O)(=O)NC(C)(C)C)c1` was tested, and the Potency was 4.18 µM (active) and 1.46 µM (active). `CC(=O)OC[C@@H]1O[C@@H](n2ccc(=O)[nH]c2=O)[C@H](OC(C)=O)[C@H]1OC(C)=O` was tested, and the max response was -0.144% (inactive). With `NC(=O)c1ncn([C@@H]2O[C@H](CO)[C@@H](O)[C@@H]2O)c1O` the max response was 6.36% (inactive). In the case of `O=C(C=Cc1ccc(CN(CCO)CCc2c[nH]c3ccccc23)cc1)NO`, the Potency was 0.264 µM (active). With `COc1ccnc2[nH]cc(C(=O)C(=O)N3CCN(C(=O)c4ccccc4)C[C@@H]3C)c12` the max response was 3.92% (inactive). With `C#C[C@]1(O)CC[C@@H]2[C@@H]3CCC4=CC(=O)CC[C@@H]4[C@H]3CC[C@@]21CC` the max response was -5.98% (inactive). In the case of `O=C(CN1C(=O)C2(CCCC2)NC[C@H]1c1cc(F)cc(F)c1)Nc1ccc2c(c1)C[C@@]1(C2)C(=O)Nc2ncccc21`, the max response was 2.38% (inactive). In the case of `CCCCOc1ccc(C(=O)Nc2ccc(F)cc2F)cc1`, the max response was 0.701% (inactive). With `Nc1ccc(C(=O)Nc2cccc(-c3nc(N4CCOCC4)c4oc5ncccc5c4n3)c2)cn1` the Potency was 20.6 µM (active) and the outcome was “inactive”. For `Cc1cc(C(=O)NOCCO)c(Nc2ccc(I)cc2F)n(C)c1=O`, the max response was -2.94% (inactive). In the case of `CCC[C@H]1C[C@H](C(=O)N[C@@H]([C@@H]2O[C@@H](SC)[C@@H](O)[C@@H](O)[C@@H]2O)[C@H](C)Cl)N(C)C1`, the max response was 0.31% (inactive). With `O=C(O)c1ccc(Nc2ncc3c(n2)-c2ccc(Cl)cc2C(c2c(F)cccc2F)=NC3)cc1` the Potency was 18.7 µM (active) and 5.8 µM (active). `FC(F)c1nc2ccccc2n1-c1nc(N2CCOCC2)nc(N2CCOCC2)n1` was tested, and the Potency was 2.59 µM (active). With `C[C@@H](Oc1ccc2[nH]nc(C=Cc3cnn(CCO)c3)c2c1)c1c(Cl)cncc1Cl` the Potency was 0.418 µM (active). In the case of `Cc1onc(-c2ccccc2)c1C(=O)N[C@@H]1C(=O)N2[C@@H](C(=O)O)C(C)(C)S[C@@H]12`, the max response was 3.95% (inactive). With `CCc1nc(-c2cccc(C)c2)c(-c2ccnc(NC(=O)c3ccccc3)c2)s1` the max response was -16.2% (inactive). For `CCOC(=O)N1CCN([N+]([O-])=NOc2ccc([N+](=O)[O-])cc2C#N)CC1`, the Potency was 16.6 µM (active).
% is scaled to controls: 0 for no effect and ±100 for the full control effect; potency is read from the fitted curve at half-maximal effect.
